This note sets out measurements from PubChem BioAssay (NCI).

Compounds without any hit were thinned out: in the full panel of roughly 79,000, 15% have a hit. Activity calls are given as the source filed them. No stated cut-off is given here; in the data, active means growth inhibition above about 70%; inactive means the rest. Where a SMILES comes first, the peptide text is derived from it. Bridges are numbered along the chain shown (N, C = ends). Roman numbers before positions name the chains, in order.

This test is described as follows: NCI Yeast Anticancer Drug Screen. Data for the sgs1 mgt1 strain (AID 161).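 Further: 0% = growth of cultures given vehicle only.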 Conditions: S. cerevisiae sgs1 mgt1 strain, at 50.0 µM, active compounds read high. The procedure:
Growth inhibition of yeast strains with defined genetic alterations is measured as a screen for potential anti-cancer activity. Selected strains with alterations in DNA damage repair or cell cycle control were exposed to compounds and growth inhibition was measured relative to vehicle treated controls. The strain used in this assay is sgs1 mgt1
For `C#CCOC(=O)C(N)CS` (stereo not given), the growth inhibition is -13.6% (inactive). With `COC(=O)CCOc1ccccc1`, the growth inhibition is 0.25% (inactive). With `S=c1[nH]ncn2nc3ccccc3c12`, the growth inhibition was -2.25% (inactive).

In the case of `CC(C)=CC1C(C(=O)O)C1(C)C` (stereo not given), the growth inhibition is 3.35% (inactive). The figure for `O=C(CCc1ccccc1CO)NCCc1ccccc1` is -18.1% (inactive). Consider `C=CCCC12CCCC(=O)C1Sc1ccc3ccccc3c12` (stereo not given), for which the growth inhibition is 11.3% (inactive). The figure for `CC(C)OC(=O)c1cc(N)ccc1Cl` is 17.4% (inactive).

`CCOc1nc2ccc(N)cc2s1`: the growth inhibition was 3.25% (inactive). The same measure for `O=C(Nc1nccs1)c1c(O)nc2sccn2c1=O`: 18.9% (inactive). For the compound `O=C(CC1(O)C(=O)Nc2ccc(Br)cc21)c1ccc(Cl)cc1Cl` (stereo not given), the growth inhibition was 69% (inactive). Turning to `CC1(C)NNC(=S)NC1=O`, the growth inhibition is -7.65% (inactive). Regarding `CCOC(=O)C1CC1c1ccccc1` (stereo not given), the growth inhibition is -0.25% (inactive). Turning to `Cc1ccc(NC(=S)N/C=C(\c2ccccc2)S(=O)Cc2ccccc2)c(C)c1` (stereo not given), the growth inhibition was -8% (inactive). The same measure for `CC(=O)N/N=C1\NN(C(C)=O)C2(S1)C(=O)Nc1ccccc12` (stereo not given): 68.8% (inactive); for `C[Si](Cn1ccc(=O)n(C[Si](C)(c2ccccc2)c2ccccc2)c1=O)(c1ccccc1)c1ccccc1`: -12.3% (inactive); for `CCOC(=N)CC(=O)Nc1ccccc1`: 1.65% (inactive). As to `Nc1ccc(Br)c2ccccc12`, the growth inhibition is 16.8% (inactive). As for `CCOC(=O)c1ccc(N=c2sc3ccccc3nc2Nc2ccc(C(=O)OCC)cc2)cc1`, the growth inhibition is -2.05% (inactive). Take `COc1cc([C@@H]2c3cc4c(cc3[C@H](O)[C@H]3COC(=O)[C@@H]23)OCO4)cc(OC)c1OC`: the growth inhibition was 1.2% (inactive). Take `CC(C)CC(NC(=O)C(N)CSSCC(N)C(=O)NC(CC(C)C)C(=O)O)C(=O)O` (stereo not drawn) (I: H-Cys-Leu-OH / II: H-Cys-Leu-OH; disulfide I:1-II:1; configuration not given here): the growth inhibition is -9.8% (inactive). As to `CC1(C)CC(C2=NCCO2)CC(C)(C)N1`, the growth inhibition was -39.3% (inactive).

Consider `Cc1ccc(-c2n[nH]c(=O)n2/N=C\c2ccc([N+](=O)[O-])cc2)cc1`, for which the growth inhibition was -12.4% (inactive).

For the compound `O=C(O)c1nn(-c2ccccc2)c2c1CSc1ccccc1-2`, the growth inhibition is 25.6% (inactive).

With `CCOCCC(=O)O`, the growth inhibition is -7% (inactive).

Regarding `NC(N)=NC(N)=Nc1ccc(C(=O)O)cc1`, the growth inhibition is -26.8% (inactive). Turning to `O=c1[nH]c(-c2ccccc2)nc(-c2ccccc2)c1Cc1cc2c(cc1O)OCC2`, the growth inhibition was 20.7% (inactive). In the case of `COc1ccc([N+](=O)[O-])cc1NC(=O)Nc1ccc(F)c([N+](=O)[O-])c1`, the growth inhibition is -6.3% (inactive). The figure for `Nc1ccc(F)c([N+](=O)[O-])c1` is -1.6% (inactive); for `CC1(C)SC(C)(C)C1=O` it is -0.6% (inactive); for `CS(=O)(=O)OCCCCCCCCCOS(C)(=O)=O` it is -3.6% (inactive). The same measure for `CCN(CC)c1ccc(/C=C\c2c(C)cnc3ccccc23)cc1`: 17.9% (inactive); for `COc1ccc(N2C(=O)/C(=C/c3ccc(N(CCC#N)CCC#N)cc3C)N=C2c2cc([N+](=O)[O-])ccc2Cl)cc1`: 1.5% (inactive). Regarding `C=C1/C=C/C=C(/C)C(=O)Nc2c(C=O)c(O)c3c4c(c(C)c(O)c3c2O)OC(C)(O/C=C/C(OC)C(C)C(OC(C)=O)C(C)C(O)C(C)C1O)C4=O` (stereo not given), the growth inhibition is 16.4% (inactive).

For `C[C@H](OCc1ccccc1)C(=O)N1CCS(=O)(=O)N2CCC[C@@H]2C1=O`, the growth inhibition was -18.2% (inactive).

On to `CCCCCCCCCCCC1=C(O)C(=O)C(I)=C(O)C1=O`, for which the growth inhibition is 63.1% (inactive). On to `O=C(/C=N/O)Nc1ccccc1`, for which the growth inhibition is -0.15% (inactive).

On to `COC(=O)c1nc(=S)[nH]c(C(=O)OC)c1C(=O)c1ccc(OC)cc1`, for which the growth inhibition was -10.2% (inactive).

Regarding `COc1ccccc1/C=N/Nc1ccc([N+](=O)[O-])cc1[N+](=O)[O-]`, the growth inhibition was 3.35% (inactive).

As to `Cc1ccc(C(=O)OCc2ccccc2CN2CCCCC2)cc1`, the growth inhibition is -22.6% (inactive). In the case of `COc1cc(/C(=C\c2ccccc2N)C(=O)O)cc(Br)c1OC`, the growth inhibition is -11.2% (inactive).
